Screening data from PubChem.
In the library only some 2.5% were active in any assay of this set; here they are far more common.
ASK1 primary: inhibitors of human ASK1 kinase; Q99683; AlphaScreen MKK6 phosphorylation by ASK1, luminescence; inhibition, % at 7.44 µM; actives 0.99% (n = 22,000); AID 1159602; in the data active means inhibition above about 35%;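 further: 0% = median of compound wells and 100% = no enzyme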
ULK1 inh: blocks human autophagy kinase ULK1; AlphaScreen Atg13 phosphorylation by ULK1, luminescence; actives 1.9% (n = 30,000); AID 1259251; O75385; inhibition, % at 5.96 µM; in the data active means inhibition above about 43%;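 further: 0% = median of compound wells and 100% = no enzyme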
The depositor's hits bear a star; . = not tested or not shown; ! = a repeat was not active.

SMILES | ASK1 primary | ULK1 inh
CC(=O)Nc1ccc(Nc2nc(NCCCN3CCCC3=O)ncc2C)cc1 | -14 | 35
CC(=O)c1cccc(-c2nc(Nc3ccccc3)c3ncn(C(C)C)c3n2)c1 | -16 | 46*
O=C(NC1CC1)c1ccc(-c2csc3ccccc23)s1 | -10 | -33
Cc1cc(NCc2cccnc2)nc(Nc2cccc(N(C)C)c2)n1 | 9 | 15
CC(C)(C)C(=O)Nc1nc(CC(=O)Nc2ccc(Cl)cc2)cs1 | . | -6
COc1ccc(CCNc2cc(C)nc(N3CCN(Cc4ccc5c(c4)OCO5)CC3)n2)cc1 | 15 | -27
CNC(=O)c1cccc(Nc2cc(Nc3ccc(N4CCOCC4)cc3OC)ncc2C(F)(F)F)c1 | 21 | 18
c1cc(Cn2ccnc2)cc(Nc2nccc(-c3cncc(N4CCOCC4)c3)n2)c1 | 6 | 80*
COc1cc(N2CCOCC2)ccc1Nc1cc(-c2cnn(C)c2)c(Cl)cn1 | -12 | 3
Cn1cc(-c2ccc3cnc(Nc4ccc(-n5cnc(N6CCOCC6)n5)cc4)cc3c2)cn1 | 11 | 74*
COc1cc(Nc2ncc(C(=O)NCCN3CCOCC3)s2)cc(OC)c1OC | -17 | -14
OCCNc1nc(Nc2ccccc2)nc2c1ncn2-c1ccsc1 | 3 | 17
c1ccc(Nc2cc(Nc3ccncn3)ncn2)cc1 | -13 | 46*
c1ccc(CN2CCC(Nc3ncnc4nc(Nc5cnccn5)[nH]c34)CC2)cc1 | -3 | 12
c1cc(Nc2ccc(N3CCOCC3)cc2)nc(Nc2ccc(N3CCOCC3)cc2)n1 | 21 | 12
CC(C)n1cnc2c(Nc3ccccc3)nc(Nc3ccc(-n4ccnc4)cc3)nc21 | 0 | 56*
CNC(=O)c1ccccc1Nc1cc(NC(=O)C(OC)c2ccccc2)ncc1C(F)(F)F (stereo not drawn) | -16 | -10
CC(C)n1cnc2c(NCc3ccccc3)nc(Nc3ccc(N4CCOCC4)cc3)nc21 | 35 | -5
NC(=O)c1ccc2[nH]nc(-c3cccc(OCCN4CCCCC4)c3)c2c1 | 6 | 61*
CNC(=O)c1ccccc1Nc1nc(Nc2ccc(N3CCOCC3)c(F)c2)ncc1Cl | -60 | 90*
Oc1ccc(CCNc2nc(Nc3ccccc3)nc3c2ncn3-c2ccccc2)cc1 | 16 | -33
Cc1[nH]nc2ccc(Nc3nccc(-c4cncc(N5CCOCC5)c4)n3)cc12 | 7 | 49*
Cc1nc(C)n(-c2ccc(Nc3cc4cc(-c5cn[nH]c5)ccc4cn3)cc2)n1 | -35 | 81*
O=C(Nc1ccc(-c2ccncc2)cc1F)[C@H]1COc2ccccc2O1 | 19 | -9
COc1cccc(CN(CCCO)C(=O)C(O)c2ccc(-c3cn[nH]c3C)cc2)c1 (stereo not drawn) | 0 | -7
SMILES | ASK1 primary | ULK1 inh
Cn1cc(-c2ccc3cnc(Nc4ccc(-n5cnc(N6CCOCC6)n5)cc4)nc3c2C2CC2)cn1 | -91 | 41
CNC(=O)c1ccccc1Nc1cc(Nc2ccc3c(c2)CCC(=O)N3C)ncc1C(F)(F)F | -12 | 89*
C[C@@H](N)c1ccc(C(=O)Nc2ccncc2)cc1 | -12 | 38
CC(=O)Nc1ccc(Nc2nc(N3CCN(c4ccccn4)CC3)nc3c2ncn3Cc2ccc(C(F)(F)F)cc2)cc1 | 6 | -58
O=C(O)c1cc(O)c(O)c(O)c1 | . | -8
CN(C)c1cccc(Nc2ccc(N3CCC(C(=O)NC4CC4)CC3)nn2)c1 | 1 | -2
COc1ccc2c(c1)C[C@H](C(=O)Nc1ccc(-c3ccncc3)cc1O[C@H]1CCN(C)C1)CO2 | -1 | -9
COc1cc(N2CCOCC2)ccc1Nc1cc(Nc2ccccc2C(=O)N(C)C)c(C(F)(F)F)cn1 | 7 | 74*
c1ccc(-n2cnc3c(NCc4nc5ccccc5[nH]4)nc(Nc4ccncc4)nc32)cc1 | 5 | 15
c1ccc(OCCNc2cc(Nc3ccc4ncccc4c3)ncn2)cc1 | 1 | -3
Cn1cc(-c2ccc3cnc(Nc4ccc(N5CCOCC5)nc4)nc3c2Cl)cn1 | 22 | 78*
FC(F)(F)c1cc(-c2ccnc(Nc3ccc(N4CCOCC4)nc3)n2)cc(N2CCOCC2)c1 | 16 | 8
CCCCOc1ccc(C(=O)n2ccn(S(=O)(=O)c3ccc(C)cc3)c2=O)cc1 | . | 13
Cc1cnc(NCCCN2CCCC2=O)nc1Nc1ccc(N2CCOCC2)cc1 | 4 | 46*
Cn1c(=O)cc(N2CCc3ccccc3C2)n(Cc2ccc(F)cc2F)c1=O | . | -4
NC1CCC(C(=O)Nc2ccc3[nH]ncc3c2)CC1 (stereo not drawn) | 14 | 55*!
CC(=O)Nc1ccc(NC(=O)c2cccc(N3CCOCC3)c2)cc1 | -24 | 6
O=C(Cc1cn(-c2ccc(NCCCN3CCCC3=O)nn2)c2ccccc12)Nc1ccc(Oc2ccccc2)cc1 | 16 | -13
